Hit rate of the full screen: of about 360,000 compounds, about 2,900 (0.81%) were called active.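 How the source made its calls: active means inhibition above the mean inhibition across every tested compound plus 3 SD (cut at about 22% in these data); inactive means the rest.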 What follows is part of a selection rich in actives, with near analogues and random picks from the rest.
molecular target: Perilipin-5 (Homo sapiens) + 1-acylglycerol-3-phosphate O-acyltransferase ABHD5 (Homo sapiens) (UniProt Q00G26+Q8WTS1); assay: blockers of ABHD5 binding to perilipin-5 – cell lysate, split luciferase complementation, luminescence, primary screen (AID 602281);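 further: 0% = DMSO only wells and the 100% control is not disclosed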; conditions: Split G. princeps luciferase complementation, 4 h, at 4 µM, stronger effect = higher value
Sequence (Q00G26 whole entry, looked up): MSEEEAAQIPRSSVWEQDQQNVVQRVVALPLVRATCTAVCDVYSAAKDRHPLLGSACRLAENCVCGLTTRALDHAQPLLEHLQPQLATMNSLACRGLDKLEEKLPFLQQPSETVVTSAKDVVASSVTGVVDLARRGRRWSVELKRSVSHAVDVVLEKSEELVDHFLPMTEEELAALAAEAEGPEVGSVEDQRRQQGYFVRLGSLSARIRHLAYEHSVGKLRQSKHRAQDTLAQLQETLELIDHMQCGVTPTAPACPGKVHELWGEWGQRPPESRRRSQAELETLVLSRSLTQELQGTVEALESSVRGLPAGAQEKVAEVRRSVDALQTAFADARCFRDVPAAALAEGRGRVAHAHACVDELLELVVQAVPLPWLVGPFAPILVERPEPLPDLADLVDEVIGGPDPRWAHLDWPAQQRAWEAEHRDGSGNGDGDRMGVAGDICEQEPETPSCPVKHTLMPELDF
Sequence (Q8WTS1 whole entry, looked up): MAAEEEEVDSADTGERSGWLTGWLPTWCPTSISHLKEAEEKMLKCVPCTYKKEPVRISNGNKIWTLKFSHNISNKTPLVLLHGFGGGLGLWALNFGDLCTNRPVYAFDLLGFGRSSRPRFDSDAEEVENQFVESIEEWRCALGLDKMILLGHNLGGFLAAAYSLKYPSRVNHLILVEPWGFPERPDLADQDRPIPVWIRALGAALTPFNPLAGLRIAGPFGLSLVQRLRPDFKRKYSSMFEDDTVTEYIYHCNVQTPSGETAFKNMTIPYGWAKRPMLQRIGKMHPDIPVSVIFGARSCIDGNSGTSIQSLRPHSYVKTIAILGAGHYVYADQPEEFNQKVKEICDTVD

Row | SMILES | inhibition
1 | O=C(CCCOc1ccccc1)NCc1ccco1 | -2.47% (inactive)
2 | Cn1c(CCC(=O)OCC(=O)NCc2ccccc2Cl)nc(=O)c2ccccc21 | 2.53% (inactive)
3 | O=C(NCCS(=O)(=O)NCc1ccc(Cl)cc1)c1ccccc1 | -6.46% (inactive)
4 | CC1CCN(C(=O)CCc2nnc3ccc(NCc4ccco4)nn23)CC1 | 7.83% (inactive)
5 | O=C(CCSc1ccccc1)NCCSc1ccccn1 | 4.14% (inactive)
6 | O=C(C(Cc1ccccc1)n1cccc1)N1CCN(C2CCCCC2)CC1 (configuration not stated) | 5.03% (inactive)
7 | COc1cc(NC(=S)NCCSc2ccc(C)cc2)cc(OC)c1 | -1.88% (inactive)
8 | CC(C)CN1CCC1(C)C(=O)Nc1ccc(OC(F)F)cc1 (configuration not stated) | -1.42% (inactive)
9 | O=C(CN(c1cc(C(F)(F)F)ccc1Cl)S(=O)(=O)c1ccccc1)NCc1cccnc1 | 3.26% (inactive)
10 | CSc1nc(N(C)NC(=O)c2cccc(C)c2)c2ccccc2n1 | -6.13% (inactive)
11 | CCOc1ccc(CCN2C(=O)C(=O)N([C@@H](Cc3ccc(O)cc3)CN3CCC[C@H]3CN3C(=O)C(=O)NC[C@@H]3CC(C)C)C[C@@H]2Cc2ccccc2)cc1 | 3.51% (inactive)
12 | COc1cc(C2/C(=C(\O)c3ccc4c(c3)CC(C)O4)C(=O)C(=O)N2Cc2ccco2)ccc1O (configuration not stated) | 11.1% (inactive)
13 | O=[N+]([O-])c1c(NCCO)cc(Sc2nc3ccccc3s2)c2nonc12 | 42.8% (active)
14 | CC1(C(=O)NCc2ccc3c(c2)OCO3)CCN1C(=O)Cc1cccc2ccccc12 (configuration not stated) | 0.84% (inactive)
15 | CCc1ccccc1NC(=O)c1cc(-c2ccc3c(c2)OCO3)on1 | -4.14% (inactive)
16 | Cn1c(=O)[nH]c2c(c(C(=O)O)nn2C)c1=O | 18.8% (inactive)
17 | CSc1nc(-c2ccccc2)nc(C(Cl)Cl)n1 | -6.27% (inactive)
18 | Cc1cc(C(=O)NCCc2ccc(Cl)cc2)n(-c2ccccc2)n1 | 1.98% (inactive)
19 | CN(Cc1ccccc1)S(=O)(=O)c1nnc(NC(=O)c2ccccc2F)s1 | -11.4% (inactive)

Row | SMILES | inhibition
20 | COc1ccc(OC)c(/C(C)=N\NC(=O)c2cc3cc(Cl)ccc3n2C)c1 | 5.51% (inactive)
21 | c1ccc(-c2c[nH]c(-c3ccccc3)c2)cc1 | -5.36% (inactive)
22 | CC(C)c1nnc(NC(=O)C2CC(=O)N(CCc3ccc(F)cc3)C2)s1 (configuration not stated) | -0.4% (inactive)
23 | Cc1cccc(C)c1NC(=O)C(c1cccc2ccccc12)n1c(=O)c(-c2ccco2)nc2ccccc21 (configuration not stated) | 71.4% (active)
24 | CCOc1cc(C(=O)Nc2c(C)ccc3nsnc23)cc(OCC)c1OCC | -10.9% (inactive)
25 | Cc1c(CN2CCC(CO)(CCOc3ccccc3)CC2)[nH]c2ccc(Cl)cc12 | 22.5% (active)
26 | O=C(Nc1ccc(F)cc1)C(CCc1ccccc1)N1CCN(CC(=O)N2CCCC2)CC1 (configuration not stated) | -3.25% (inactive)
27 | COc1ccc(CN2C(=O)C(CC(=O)NCCN3CCOCC3)CC(C(=O)N(C(C)C)C(C)C)=C2C)cc1 (configuration not stated) | -11% (inactive)
28 | COC(=O)C1=C(C)NC2=C(C(=O)c3ccccc32)C1c1ccc(-c2ccc(C(=O)O)cc2)o1 (configuration not stated) | 17.7% (inactive)
29 | CCOCCCNC(=O)c1ccc(CS(=O)(=O)c2cccc(C(F)(F)F)c2)o1 | 9.27% (inactive)
30 | c1ccc(-n2cccc2)c(N2CCCCC2)c1 | -0.7% (inactive)
31 | O=C(NCc1ccco1)c1cnn2c(C(F)(F)F)cc(-c3ccco3)nc12 | 3.22% (inactive)
32 | COc1ccc(CN2CCC(C)(Oc3cccc(F)c3)C2)c2ccccc12 (configuration not stated) | 1.04% (inactive)
33 | OCc1ccc(-c2ccccc2)c(-c2ccccc2)c1 | -5.6% (inactive)
34 | O=C1OCCOC2CCCc3oc(-c4ccccc4)c1c32 (configuration not stated) | -3.07% (inactive)
35 | Cc1cc(C)nc(NC(=O)/C=C/c2ccc(Cl)cc2)n1 | 0.69% (inactive)
36 | CN(C)CCOc1cccc(Br)c1 | -5.46% (inactive)
37 | Cc1c(NC(=O)c2cc(-c3ccc(Cl)s3)nc3ccccc23)c(=O)n(-c2ccccc2)n1C | 0.07% (inactive)
38 | Cc1cc(C)n(CC(O)COc2ccc(C(C)(C)C)cc2)n1 (configuration not stated) | -1.93% (inactive)

Row | SMILES | inhibition
39 | COc1ccc(NC(=O)/C(Cl)=C(/Cl)S(=O)Cc2ccc(C)cc2)cn1 (configuration not stated) | 96.3% (active)
40 | O=C(Nc1nc(-c2ccco2)c(-c2ccco2)s1)c1ccco1 | 25.3% (active)
41 | CCc1ccc(OC2(C)CCN(CCOc3ccc(C)cc3)C2)cc1 (configuration not stated) | -1.92% (inactive)
42 | CC(C)OCCCNC(=O)CNC(=O)c1cccs1 | 3.5% (inactive)
43 | CCN(C(=O)CSc1nnnn1-c1ccccc1OC)C1CCS(=O)(=O)C1 (configuration not stated) | 0.5% (inactive)
44 | COc1cccc(OC)c1CN(C)C(=O)c1cnccc1C(F)(F)F | 4.28% (inactive)
45 | O=S(=O)(NC1CC1)c1ccc(F)c(F)c1 | 7.64% (inactive)
46 | O=C(CCC(=O)OCC(F)(F)C(F)F)NCc1ccccc1 | -6.31% (inactive)
47 | CC(=O)c1c(C)[nH]c(C(=O)COc2ccc3c(C)cc(=O)oc3c2)c1C | -4.41% (inactive)
48 | O=C(NNc1ccccn1)c1ccc(Cl)nc1 | 74% (active)
49 | CCOc1ccc(NC(=O)C(C)N2C(=O)c3ccccc3C2=O)cc1 (configuration not stated) | -3.97% (inactive)
50 | Cn1c2ccccc2c2cc(/C=C(\NC(=O)c3ccccc3)C(=O)NCC(=O)O)ccc21 | 4.74% (inactive)
51 | Cc1ccc(NC(=O)Cn2c(C)csc2=O)cc1 | 0% (inactive)
52 | O=C(/C=C/c1ccccc1)c1ccccc1O | 22.9% (active)
53 | O=C(/C=C/c1ccc(Cl)cc1Cl)c1cccnc1 | 74.7% (active)
54 | Cc1ccc(N(C(=O)c2ccc(CN3CCOCC3)o2)C(C(=O)NCCC(C)C)c2cccs2)c(C)c1 (configuration not stated) | 5.44% (inactive)
55 | O=C(NCCOCc1ccc(Cl)cc1)c1ncn[nH]1 | 24.2% (active)
56 | CCOC(=O)c1sc(N)c(C#N)c1COC(=O)C1=COCCO1 | -2.21% (inactive)
57 | COc1ccc(C(=O)/C=C/c2cccnc2)c(OC)c1 | 22.4% (active)

— PubChem BioAssay AID602281 (The Scripps Research Institute Molecular Screening Center, 2012)
